Laboratory results published in PubChem BioAssay (NCATS).
Results filed as inconclusive are left out. Entries that show only a call come without a potency. Calls of active or inactive are those of the source. Unless noted, calls come from the whole dose curve; as a rule, active = well fitted curve in the direction sought with a large enough effect; inconclusive = small, poorly fitted or top-dose-only effect, or another doubt; inactive = no such curve, though single readings can be large; an effect the other way counts as inactive or inconclusive.

How the values were obtained:
[1] = biological target: D(1A) dopamine receptor (Homo sapiens) (UniProt P21728); assay: HTS Assay for Allosteric Agonists of the Human D1 Dopamine Receptor: Primary Screen for Potentiators (AID 488982)
Method in brief: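 Tetracycline-induced HEK293 T-REx cells force-coupled to calcium signalling were incubated overnight at 30 C and dye-loaded at room temperature. Calcium flux over 180 s after compound addition flagged agonists; a further 180 s read after EC20 dopamine flagged potentiators.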

[2] = biological target: D(1A) dopamine receptor (Homo sapiens) (UniProt P21728); assay: HTS Assay for Allosteric Agonists of the Human D1 Dopamine Receptor: Primary Screen for Antagonists (AID 488983);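 note: calcium flux response to an EC80 dopamine challenge measured with no-wash dye; nearly all actives have a fitted effect of over 65% in size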
Method in brief: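 Calcium flux readout, no-wash dye, inducible HEK293 T-REx D1 line (force-coupled). Compound added after 10 s baseline, 180 s kinetic read; then dopamine at EC80, further 180 s read.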

[3] = biological target: ATP-dependent 6-phosphofructokinase (Trypanosoma brucei brucei) (UniProt O15648); assay: qHTS Assay to Find Inhibitors of T. brucei phosphofructokinase: hit validation (AID 492961);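 note: luminescence reports ADP formed as PFK phosphorylates fructose-6-phosphate with ATP; series mostly up to about 51 µM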
Method in brief: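 Percent activity derived from corrected luminescence, normalized between 0x and 1x enzyme controls, then fitted to concentration-response curves. Conditions: 1.25 nM PFK, 0.1 mM ATP, 0.5 mM F6P, 45 min RT.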

[4] = Validation screen for small molecules that induce genotoxicity in human embryonic kidney (HEK293T) cells expressing luciferase-tagged ELG1 (AID 493106)
Method in brief: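 qHTS format; 2,000 HEK293T ELG1-luc cells/well; 23 nL compound via pin tool; 16 hr, 37 °C/5% CO2; ONE-Glo, 30 min RT; luminescence read.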

[5] = Nrf2 qHTS screen for inhibitors: Validation (AID 493153; active = well fitted inhibition curve with a large enough effect in the main read-out, with a control signal flat, not every such curve was filed as active); conditions: Potency: luciferase luminescence; viability change: measured here: cytotoxicity max response
Method in brief: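 Concentration-response test in A549 ARE_Fluc reporter cells (5% FBS OPTI-MEM), compound exposure 18-24 h at 37°C, 5% CO2. Cell viability measured first by CellTiter-Fluor fluorescence; ARE-driven luciferase luminescence then measured as Nrf2 activity.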

[6] = biological target: Galactokinase (Homo sapiens) (UniProt P51570); assay: qHTS Validation Assay for Inhibitors of Human Galactokinase (GALK) (AID 493189)
Method in brief: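 5 nM GALK / 100 uM galactose / 35 uM ATP, 20 mM HEPES pH8.0, 5 mM MgCl2, 60 mM NaCl, 1 mM DTT, 0.01% BSA (final). RT 1 h; Kinase-Glo Plus luminescence.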

[7] = Validation screen for small molecules that induce DNA re-replication in SW480 colon adenocarcinoma cells (AID 504364)
Method in brief: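 Read-out: total Hoechst intensity of nuclei by fluorescence scanning imager; hits raise the fraction of nuclei with elevated DNA content. Cells received compound for 48 hr at 37 C before a 40 min stain.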

[8] = biological target: Peptidyl-prolyl cis-trans isomerase NIMA-interacting 1 (Homo sapiens) (UniProt Q13526); assay: qHTS Validation Assay to Find Inhibitors of Pin1 (AID 504536; active = well fitted inhibition curve with a large enough effect in the polarisation, with a control signal flat, not every such curve was filed as active; the % refers to the polarisation)
Method in brief: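 Fluorescence polarization competition: compounds (titration) displace HiFluor-488-labeled Pin1-1b peptide from Pin1 (0.3 uM final) in pH 7.5 HEPES buffer with DTT, 10 min at room temperature; %Activity normalized to no-enzyme wells, curves fitted.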

[9] = biological target: Phosphoglycerate kinase, glycosomal (Trypanosoma brucei brucei) (UniProt P07378); assay: qHTS Validation Assay to Find Inhibitors of Phosphoglycerate Kinase (AID 504547)
Method in brief: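 In TEA buffer (100mM, pH 7.6) containing 5mM MgCl2 and 0.01% Tween-20, the GAPDH-coupled PGK reaction proceeded for 60 minutes at room temperature before a single luminescence reading using Kinase-Glo Plus.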

[10] = biological target: phosphoglycerate mutase (Leishmania major) (UniProt Q4Q090); assay: qHTS Validation Assay to Find Inhibitors of Phosphoglycerate Mutase (AID 504548);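 note: end-point luminescence from Kinase-GloPlus after the PGAM reaction; series mostly up to about 58 µM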
Method in brief: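 L. major PGAM (1.25nM final) was added to substrate buffer and pinned compound, incubated 45 minutes at room temperature, then Kinase-GloPlus added; luminescence read after 10 minutes. Buffer: 100 mM TEA pH 7.6, 5 mM MgCl2, 0.01% Tween-20.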

[11] = biological target: Ubiquitin carboxyl-terminal hydrolase 1 (Homo sapiens) (UniProt O94782); assay: Inhibitors of USP1/UAF1: Pilot qHTS (AID 504865); note: nearly all actives have a fitted effect of over 35% in size; note: potency is the fitted concentration of half-maximal effect
Method in brief: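 In 50mM HEPES pH 7.8 containing 0.5mM EDTA, 1mM TCEP, 0.1 mg/ml BSA and 0.01% Tween-20, 1nM USP1/UAF1 is exposed to compound for 15 min, then Ub-Rho (150nM final) is added and fluorescence is read over time.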

[12] = qHTS for Inhibitors of ATXN expression: Validation of Cytotoxic Assay (AID 588349)
Method in brief: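 Cytotoxicity counter-screen: HEK293 cells exposed to compound titrations, 72 hr, 37 degrees C. Read-out is intracellular ATP (CellTiter Glo luminescence) as a viability measure.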

[13] = qHTS for Inhibitors of ATXN expression: Validation (AID 588378); note: series mostly up to about 57 µM; nearly all actives have a fitted effect of over 75% in size
Method in brief: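 Compounds were pinned onto attached HEK293 cells carrying an ATXN2-firefly luciferase construct and incubated 24 hrs at 37 degrees C. Each well then received a fluorescent viability reagent followed by luciferase substrate for end-point luminescence.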

[14] = biological target: ATPase family AAA domain-containing protein 5 (Homo sapiens) (UniProt Q96QE3); assay: Validation screen for small molecules that inhibit ELG1-dependent DNA repair in human embryonic kidney (HEK293T) cells expressing luciferase-tagged ELG1 (AID 493107);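 note: cells co-treated with the DNA-damaging agent 5-fluorouridine alongside compound; series mostly up to about 46 µM; inhibitors lower the ELG1-luciferase luminescence signal; nearly all actives have a fitted effect of over 70% in size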
Method in brief: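 ELG1-luciferase HEK293T reporter; 5-fluorouridine + compound/DMSO, 16 hr, 37 °C, 5% CO2; ONE-Glo 30 min RT; luminescence read, qHTS format.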

[15] = biological target: Thyrotropin-releasing hormone receptor (Homo sapiens) (UniProt P34981); assay: qHTS for Small Molecule Agonists and Allosteric Enhancers of Human TRH Receptor: Validation Screen for Agonists (AID 493127;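 active = calcium activation more than 3 SD above the typical response in the agonist read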;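 note: intracellular calcium rise by fluo-8 fluorescence before TRH EC20 addition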); conditions: TRH receptor agonist cell assay; at 2 µM; stronger effect = higher value
Method in brief: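 Read-out: intracellular calcium release measured kinetically by FDSS (fluo-8, ex 480/em 530 nm), 1 reading/s after a 10-cycle baseline. TRHR cells, 2000/well, cultured 18 h at 33.5C, dye-loaded at room temp. Compound-evoked positive calcium signal flags agonists.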

[16] = qHTS for Inhibitors of Cell Surface uPA Generation: Validation Assay (AID 493164);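 note: RAW 264.7 macrophage cells exposed to compound for 18 h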
Method in brief: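 Compounds are titrated over seven points (2.45 nM–38.3 uM final) onto pre-plated RAW 264.7 cells and incubated for 18 h. Retained intracellular ATP, measured with ATP-Lite, indicates blocked lethal factor entry.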

[17] = biological target: DNA dC->dU-editing enzyme APOBEC-3G (Homo sapiens) (UniProt Q9HC16); assay: qHTS for inhibitors of Vif-A3G interactions: Validation (AID 588379)
Method in brief: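 Yellow fluorescence (Ex 488, Em 500-530) of Vif-coexpressing HeLa A3G-eYFP cells, scanned by Acumen cytometer, reports blocked A3G degradation. Cells plated at 700/well overnight at 37 deg C before compound addition, then a further overnight compound incubation at 37 deg C.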

Sequence of Ubiquitin carboxyl-terminal hydrolase 1 (Homo sapiens) (O94782 whole entry, looked up): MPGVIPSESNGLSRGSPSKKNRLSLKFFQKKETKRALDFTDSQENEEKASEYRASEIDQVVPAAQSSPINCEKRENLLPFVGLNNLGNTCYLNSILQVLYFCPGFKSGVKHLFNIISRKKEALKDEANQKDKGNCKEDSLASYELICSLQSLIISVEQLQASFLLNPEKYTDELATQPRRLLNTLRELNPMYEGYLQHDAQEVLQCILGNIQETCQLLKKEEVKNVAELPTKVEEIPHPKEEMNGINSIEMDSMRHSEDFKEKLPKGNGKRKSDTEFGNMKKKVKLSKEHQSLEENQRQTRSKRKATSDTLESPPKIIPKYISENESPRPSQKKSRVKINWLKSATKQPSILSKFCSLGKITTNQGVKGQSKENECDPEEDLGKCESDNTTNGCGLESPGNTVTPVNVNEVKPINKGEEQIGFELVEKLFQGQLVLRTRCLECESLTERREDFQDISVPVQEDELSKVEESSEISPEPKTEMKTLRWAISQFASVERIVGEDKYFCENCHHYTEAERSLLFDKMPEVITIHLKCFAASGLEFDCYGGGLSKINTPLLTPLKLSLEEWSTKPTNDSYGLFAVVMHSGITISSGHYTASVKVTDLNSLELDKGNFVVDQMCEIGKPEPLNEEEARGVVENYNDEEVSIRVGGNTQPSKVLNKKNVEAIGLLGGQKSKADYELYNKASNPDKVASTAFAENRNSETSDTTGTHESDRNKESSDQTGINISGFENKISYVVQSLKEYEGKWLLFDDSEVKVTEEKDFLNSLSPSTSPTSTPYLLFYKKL
Sequence of Peptidyl-prolyl cis-trans isomerase NIMA-interacting 1 (Homo sapiens) (Q13526 whole entry, looked up): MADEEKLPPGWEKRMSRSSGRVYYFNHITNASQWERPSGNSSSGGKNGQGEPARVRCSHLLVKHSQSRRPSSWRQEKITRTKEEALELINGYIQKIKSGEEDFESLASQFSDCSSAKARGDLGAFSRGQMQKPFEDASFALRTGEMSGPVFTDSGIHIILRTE
Sequence of phosphoglycerate mutase (Leishmania major) (Q4Q090 1-553): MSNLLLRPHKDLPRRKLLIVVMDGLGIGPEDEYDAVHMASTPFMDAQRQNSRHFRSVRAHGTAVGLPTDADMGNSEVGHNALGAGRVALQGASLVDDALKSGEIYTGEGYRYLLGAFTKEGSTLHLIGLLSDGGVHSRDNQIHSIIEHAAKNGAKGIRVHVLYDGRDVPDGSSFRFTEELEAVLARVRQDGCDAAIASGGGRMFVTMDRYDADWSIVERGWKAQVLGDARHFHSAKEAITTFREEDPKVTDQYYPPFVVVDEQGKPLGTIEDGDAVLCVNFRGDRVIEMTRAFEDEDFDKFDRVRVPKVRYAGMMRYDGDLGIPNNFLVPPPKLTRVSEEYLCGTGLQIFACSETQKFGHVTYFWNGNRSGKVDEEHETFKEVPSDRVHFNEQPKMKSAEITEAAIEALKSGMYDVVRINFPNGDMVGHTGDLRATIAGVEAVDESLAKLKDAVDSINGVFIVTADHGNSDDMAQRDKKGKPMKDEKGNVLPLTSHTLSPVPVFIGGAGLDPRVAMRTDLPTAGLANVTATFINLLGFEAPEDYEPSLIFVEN
Sequence of ATPase family AAA domain-containing protein 5 (Homo sapiens) (Q96QE3 whole entry, looked up, the tested form may be a part): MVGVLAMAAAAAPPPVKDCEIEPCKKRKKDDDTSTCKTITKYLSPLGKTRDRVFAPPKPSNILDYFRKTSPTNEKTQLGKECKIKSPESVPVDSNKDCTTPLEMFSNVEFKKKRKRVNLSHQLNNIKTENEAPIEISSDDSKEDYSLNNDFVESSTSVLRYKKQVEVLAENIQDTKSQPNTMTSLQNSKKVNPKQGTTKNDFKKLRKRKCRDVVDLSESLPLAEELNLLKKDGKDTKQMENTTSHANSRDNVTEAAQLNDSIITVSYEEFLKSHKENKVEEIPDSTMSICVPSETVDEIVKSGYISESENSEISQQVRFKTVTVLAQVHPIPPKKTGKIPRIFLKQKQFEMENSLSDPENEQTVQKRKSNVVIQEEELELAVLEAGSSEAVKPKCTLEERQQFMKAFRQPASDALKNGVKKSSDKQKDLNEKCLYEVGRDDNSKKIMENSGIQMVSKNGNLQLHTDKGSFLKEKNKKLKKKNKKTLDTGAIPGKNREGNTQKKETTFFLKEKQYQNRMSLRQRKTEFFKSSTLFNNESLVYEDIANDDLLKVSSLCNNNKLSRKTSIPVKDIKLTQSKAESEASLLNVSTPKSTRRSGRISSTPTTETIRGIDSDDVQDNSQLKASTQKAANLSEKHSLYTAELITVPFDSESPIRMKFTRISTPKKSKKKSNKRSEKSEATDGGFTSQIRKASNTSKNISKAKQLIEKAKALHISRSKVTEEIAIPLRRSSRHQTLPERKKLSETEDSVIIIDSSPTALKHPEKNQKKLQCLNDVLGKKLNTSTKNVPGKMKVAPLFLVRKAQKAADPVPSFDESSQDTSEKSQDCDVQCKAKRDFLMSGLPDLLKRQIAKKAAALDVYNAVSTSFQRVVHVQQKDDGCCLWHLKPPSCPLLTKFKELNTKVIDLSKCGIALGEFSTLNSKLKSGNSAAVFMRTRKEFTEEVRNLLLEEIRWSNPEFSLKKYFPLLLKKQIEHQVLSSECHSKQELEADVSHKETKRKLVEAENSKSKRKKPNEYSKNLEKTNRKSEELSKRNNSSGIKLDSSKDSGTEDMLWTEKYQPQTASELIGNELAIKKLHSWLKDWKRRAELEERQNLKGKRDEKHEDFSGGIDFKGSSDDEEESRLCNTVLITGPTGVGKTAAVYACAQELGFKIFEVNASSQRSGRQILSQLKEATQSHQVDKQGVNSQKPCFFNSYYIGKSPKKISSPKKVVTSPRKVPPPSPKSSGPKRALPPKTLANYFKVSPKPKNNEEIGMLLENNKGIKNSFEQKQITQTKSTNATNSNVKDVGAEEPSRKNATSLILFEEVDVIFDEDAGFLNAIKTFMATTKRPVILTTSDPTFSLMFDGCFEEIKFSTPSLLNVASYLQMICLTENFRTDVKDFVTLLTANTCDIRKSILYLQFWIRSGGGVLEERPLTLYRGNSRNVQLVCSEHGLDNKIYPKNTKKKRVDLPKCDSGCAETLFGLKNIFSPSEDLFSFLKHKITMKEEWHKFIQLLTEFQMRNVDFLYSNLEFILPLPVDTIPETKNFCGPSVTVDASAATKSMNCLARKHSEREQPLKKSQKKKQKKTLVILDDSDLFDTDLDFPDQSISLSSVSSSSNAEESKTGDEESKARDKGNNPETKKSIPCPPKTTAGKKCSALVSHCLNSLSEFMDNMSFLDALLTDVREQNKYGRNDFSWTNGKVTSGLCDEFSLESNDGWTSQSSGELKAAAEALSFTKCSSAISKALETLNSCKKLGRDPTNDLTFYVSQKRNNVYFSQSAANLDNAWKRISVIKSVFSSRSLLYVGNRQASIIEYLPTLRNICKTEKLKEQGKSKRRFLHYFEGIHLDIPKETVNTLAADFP
Sequence of D(1A) dopamine receptor (Homo sapiens) (P21728 whole entry, looked up): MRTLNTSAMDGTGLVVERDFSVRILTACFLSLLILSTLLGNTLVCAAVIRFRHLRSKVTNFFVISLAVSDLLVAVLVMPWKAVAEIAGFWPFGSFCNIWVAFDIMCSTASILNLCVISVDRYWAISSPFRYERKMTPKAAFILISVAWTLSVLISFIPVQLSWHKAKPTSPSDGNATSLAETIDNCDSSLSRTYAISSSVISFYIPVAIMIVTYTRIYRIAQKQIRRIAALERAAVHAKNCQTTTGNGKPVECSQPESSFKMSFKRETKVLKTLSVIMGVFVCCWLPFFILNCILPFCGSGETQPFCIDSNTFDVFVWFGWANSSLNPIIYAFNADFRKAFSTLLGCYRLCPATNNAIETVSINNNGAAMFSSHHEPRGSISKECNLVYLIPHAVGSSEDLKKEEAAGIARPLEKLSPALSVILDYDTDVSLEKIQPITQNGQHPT
Sequence of Galactokinase (Homo sapiens) (P51570 whole entry, looked up): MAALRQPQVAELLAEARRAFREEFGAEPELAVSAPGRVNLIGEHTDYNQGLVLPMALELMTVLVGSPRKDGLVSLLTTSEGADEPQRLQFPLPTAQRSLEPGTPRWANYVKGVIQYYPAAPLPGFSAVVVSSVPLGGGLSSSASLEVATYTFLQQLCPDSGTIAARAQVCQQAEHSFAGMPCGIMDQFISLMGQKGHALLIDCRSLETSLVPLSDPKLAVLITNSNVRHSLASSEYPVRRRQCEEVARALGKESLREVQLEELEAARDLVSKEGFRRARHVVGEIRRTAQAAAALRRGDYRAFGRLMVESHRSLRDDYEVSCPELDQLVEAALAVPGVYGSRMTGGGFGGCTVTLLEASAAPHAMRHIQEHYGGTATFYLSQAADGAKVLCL
Sequence of Phosphoglycerate kinase, glycosomal (Trypanosoma brucei brucei) (P07378 whole entry, looked up): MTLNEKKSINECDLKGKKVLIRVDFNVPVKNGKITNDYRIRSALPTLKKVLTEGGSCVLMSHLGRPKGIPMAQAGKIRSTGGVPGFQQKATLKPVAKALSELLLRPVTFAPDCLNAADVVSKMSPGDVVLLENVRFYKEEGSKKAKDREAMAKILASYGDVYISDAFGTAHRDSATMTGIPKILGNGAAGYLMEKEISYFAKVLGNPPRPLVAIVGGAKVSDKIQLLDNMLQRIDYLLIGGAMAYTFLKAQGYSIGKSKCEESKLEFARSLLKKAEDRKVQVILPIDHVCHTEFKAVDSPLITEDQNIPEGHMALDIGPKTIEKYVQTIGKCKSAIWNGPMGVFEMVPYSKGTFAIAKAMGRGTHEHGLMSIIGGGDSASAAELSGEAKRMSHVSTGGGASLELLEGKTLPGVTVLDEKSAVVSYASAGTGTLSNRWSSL
Sequence of Thyrotropin-releasing hormone receptor (Homo sapiens) (P34981 whole entry, looked up): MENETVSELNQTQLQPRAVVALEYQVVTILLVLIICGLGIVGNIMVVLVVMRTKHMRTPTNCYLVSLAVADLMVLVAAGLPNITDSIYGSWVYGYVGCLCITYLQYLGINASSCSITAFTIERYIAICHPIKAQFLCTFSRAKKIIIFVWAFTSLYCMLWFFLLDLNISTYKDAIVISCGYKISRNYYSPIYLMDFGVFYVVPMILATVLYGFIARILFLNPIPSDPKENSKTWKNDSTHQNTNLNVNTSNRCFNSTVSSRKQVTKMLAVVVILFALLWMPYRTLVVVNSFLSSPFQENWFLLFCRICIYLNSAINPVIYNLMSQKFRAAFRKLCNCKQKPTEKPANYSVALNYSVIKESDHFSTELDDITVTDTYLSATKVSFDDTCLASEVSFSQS

SMILES | Potency [1] | Potency [2] | outcome [3] | Potency [4] | Potency [5] | viability change [5] [%] | outcome [6] | outcome [7] | outcome [8] | outcome [9] | outcome [10] | Potency [11] | Potency [12] | Potency [13] | Potency [14] | activation [15] | outcome [16] | outcome [17]
CN(C)C(=O)Oc1ccc[n+](C)c1 | inactive | inactive | inactive | inactive | inactive | -10.4 | inactive | inactive | inactive | inactive | inactive | inactive | inactive | inactive | – | – | – | –
CC(=O)Oc1cc(C(C)C)c(OCCN(C)C)cc1C | inactive | inactive | inactive | inactive | inactive | -6.98 | inactive | inactive | inactive | – | inactive | inactive | – | inactive | inactive | 1.31% (inactive) | inactive | –
CCN(CC)CCOCCOC(=O)C1(c2ccccc2)CCCC1 | inactive | inactive | inactive | inactive | inactive | 0.933 | inactive | inactive | inactive | inactive | inactive | inactive | – | – | inactive | – | inactive | inactive
NC(=O)c1cn(Cc2c(F)cccc2F)nn1 | inactive | inactive | inactive | inactive | inactive | -8.96 | – | – | inactive | – | inactive | inactive | inactive | inactive | inactive | – | – | –
Cc1nnc(SCC2=C(C(=O)O)N3C(=O)[C@@H](NC(=O)Cn4cnnn4)[C@H]3SC2)s1 | inactive | inactive | inactive | inactive | inactive | -1.79 | inactive | inactive | inactive | – | inactive | inactive | inactive | inactive | inactive | 1.12% (inactive) | – | –
Cc1ccc(=O)n(-c2ccccc2)c1 | inactive | inactive | inactive | – | inactive | -2.33 | inactive | inactive | inactive | – | inactive | inactive | inactive | inactive | inactive | 0.875% (inactive) | – | inactive
CC(C(=O)O)c1ccc(CC2CCCC2=O)cc1 (configuration not stated) | inactive | inactive | inactive | inactive | inactive | -13.4 | inactive | inactive | inactive | inactive | inactive | inactive | inactive | inactive | inactive | 1.56% (inactive) | inactive | –
CC[N+](C)(C)c1cccc(O)c1 | inactive | inactive | inactive | inactive | inactive | 0.744 | inactive | inactive | inactive | inactive | inactive | inactive | – | inactive | inactive | – | inactive | –
CCCCNc1ccc(C(=O)OCCN(C)C)cc1 | inactive | inactive | inactive | – | inactive | 2.59 | inactive | inactive | inactive | inactive | inactive | inactive | inactive | inactive | inactive | 1.31% (inactive) | – | –
C#CCN(C)CCCOc1ccc(Cl)cc1Cl | inactive | inactive | inactive | inactive | inactive | -1.92 | inactive | inactive | – | – | inactive | inactive | – | inactive | – | -5.81% (inactive) | inactive | –
O=C(O)CP(=O)(O)O | inactive | inactive | inactive | inactive | inactive | 10.3 | inactive | inactive | inactive | inactive | inactive | inactive | – | inactive | inactive | – | inactive | –
CCN1CCC[C@H]1CNC(=O)c1c(O)c(Cl)cc(Cl)c1OC | inactive | inactive | inactive | inactive | inactive | -0.523 | inactive | inactive | inactive | inactive | inactive | inactive | inactive | inactive | inactive | 0.938% (inactive) | inactive | inactive
CN(C)C(=O)Oc1cccc([N+](C)(C)C)c1 | inactive | inactive | inactive | inactive | inactive | 0.794 | inactive | inactive | inactive | inactive | inactive | inactive | inactive | inactive | inactive | 0.625% (inactive) | inactive | –
Cc1cc(C)c(/C=C2\C(=O)Nc3ccccc32)[nH]1 | inactive | inactive | inactive | inactive | – | – | inactive | inactive | – | inactive | inactive | 7.52 µM (active) | – | inactive | – | 0.562% (inactive) | inactive | –
CC(N=C(NC#N)Nc1ccncc1)C(C)(C)C (configuration not stated) | inactive | inactive | inactive | inactive | inactive | -0.502 | – | inactive | inactive | – | – | inactive | – | inactive | inactive | 0.125% (inactive) | inactive | –
Cc1ccc(Cl)c(Nc2ccccc2C(=O)O)c1Cl | inactive | inactive | inactive | inactive | – | – | inactive | inactive | – | inactive | – | inactive | – | inactive | inactive | 0% (inactive) | – | –
